An excerpt weighted towards active compounds, which were near 4.6% of everything screened.
HSF1 inhib: HSF1 inhibitors in luciferase reporter cells, primary screen, cell-based, NIH3T3, luminescence; 300,000 tested, 0.77% active; activity change, negative = inhibition, % at 7.5 µM (by protocol); NIH3T3-HGL HSE-luciferase, MG132-induced, luminescence 8 h; stronger effect = lower value; AID 2098, 2009;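 active = more than half of replicate wells show activity change below -50%, luminescence cut by over half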;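 also: luciferase reports HSF-1 transcriptional activity via heat shock element; 0% = median of DMSO wells and -100% = zero luminescence signal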
AHR act: AHR activators, primary screen, cell-based, luminescence, luciferase reporter, human | Aryl hydrocarbon receptor (Homo sapiens), P35869 | AHR-responsive luciferase reporter cells | activation, % at 5 µM | 320,000 tested, 2.5% active; in the data active = activation above about 47%;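 also: 0% = vehicle wells and 100% = reference agonist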
Target sequence (P35869 whole entry, looked up): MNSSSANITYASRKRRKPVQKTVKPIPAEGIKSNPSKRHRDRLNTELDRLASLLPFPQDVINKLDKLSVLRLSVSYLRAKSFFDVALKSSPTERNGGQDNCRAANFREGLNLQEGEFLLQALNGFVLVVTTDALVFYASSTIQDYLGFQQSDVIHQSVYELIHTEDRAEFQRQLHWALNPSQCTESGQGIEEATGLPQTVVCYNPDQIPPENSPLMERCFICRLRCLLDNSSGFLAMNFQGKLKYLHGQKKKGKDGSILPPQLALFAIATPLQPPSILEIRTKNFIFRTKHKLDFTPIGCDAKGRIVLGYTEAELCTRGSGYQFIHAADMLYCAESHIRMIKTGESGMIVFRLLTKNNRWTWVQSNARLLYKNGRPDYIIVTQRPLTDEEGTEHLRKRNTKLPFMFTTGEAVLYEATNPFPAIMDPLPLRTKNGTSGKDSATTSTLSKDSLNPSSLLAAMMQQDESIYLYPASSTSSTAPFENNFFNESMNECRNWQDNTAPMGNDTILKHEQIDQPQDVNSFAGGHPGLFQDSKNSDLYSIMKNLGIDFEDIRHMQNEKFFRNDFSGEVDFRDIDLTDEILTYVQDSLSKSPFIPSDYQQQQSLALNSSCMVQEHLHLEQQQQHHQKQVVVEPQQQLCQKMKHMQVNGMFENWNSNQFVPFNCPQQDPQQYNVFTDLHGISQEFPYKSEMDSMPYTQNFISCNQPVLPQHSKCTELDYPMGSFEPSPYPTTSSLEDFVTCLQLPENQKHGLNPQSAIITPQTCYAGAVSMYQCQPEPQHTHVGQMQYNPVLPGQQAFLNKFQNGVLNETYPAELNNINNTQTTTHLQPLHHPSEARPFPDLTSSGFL
FXN GAA850 act: FXN promoter activators, primary screen, cell-based, luciferase luminescence, HEK293 lucGAA850; activation, % at 6 µM; HEK293 lucGAA850 FXN promoter luciferase reporter, 24 h; percent of 10 µM SAHA response; 360,000 tested, 0.56% active; AID 540364, 2011;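 active = activation above the average of all compounds screened plus 3 SD, cutoff fixed separately per campaign, cut at about 7.5% in these data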;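 also: 0% = DMSO wells and 100% = 10 µM SAHA wells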
HSF1 activator: HSF-1 activators, primary screen, NIH3T3-HGL cells, MG132 stress, luminescence, single point | NIH3T3-HGL HSF-1 luciferase reporter, 8 h; 100% = twice DMSO control signal | activation, % at 9 µM | 300,000 tested, 1.7% active;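 active = mean replicate activation of at least 50% with a set share of replicates each reaching 50%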;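 also: 0% = median of the neutral control wells and 100% = twice that signal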
Numbers without * were called inactive; . = not tested or not shown.

SMILES	HSF1 inhib	AHR act	FXN GAA850 act	HSF1 activator
C=CCNC(=S)N/N=C/c1ccc(-c2cc(Cl)ccc2Cl)o1	-14	18	2	-12
COc1ccc(Cl)c(-c2cc(C(=O)NC(C)C)[nH]n2)c1	.	.	0	.
O=C(c1cc(COc2ccccc2)on1)N1CCCC(OCc2cccnc2)C1 (configuration not stated)	-1	2	1	3
O=C(CC(c1ccco1)S(=O)(=O)c1ccccc1)c1ccc(F)cc1 (configuration not stated)	121	-5	0	220*
Cc1nc(Sc2ccc(Br)cc2)c(C#N)c(C)c1[N+](=O)[O-]	74	1	3	128*
COc1ccc(/C=C/C(=O)Nc2ccccc2C(=O)NCC(c2ccc(OC)cc2)N(C)C)cc1 (configuration not stated)	-59*	7	-5	-60
O=C1/C(=C/c2ccccc2[N+](=O)[O-])COc2ccccc21	110	14	-10	141*
Cc1ccccc1NC(=O)N1C2CCCC1CC(NC(=O)C1CC1)C2 (configuration not stated)	-70*	-1	2	-76
COC(=O)c1ccc(CNC(=O)c2sccc2-c2ccccc2)cc1	4	1	3	-1
COc1ccccc1N(C)S(=O)(=O)c1ccc(Cl)c(C(=O)OCc2c(C)noc2C)c1	13	13	-1	30
O=C(Nc1ccc(F)c(Cl)c1)C1CC2CCC1C2 (configuration not stated)	28	2	1	70*
Cc1ccc(-n2nc(C)c3c2OC(N)=C(C#N)C3c2ccccc2F)cc1 (configuration not stated)	-18	66*	-3	-17
CCC(C(=O)Nc1cc(Cl)ccc1OC)c1ccccc1 (configuration not stated)	5	4	2	32
Cc1ccc(NC(=S)NCC(C)CSc2ccc(Cl)cc2)cc1 (configuration not stated)	11	1	-1	-1
Cc1noc(C)c1NC(=O)NC(c1ccccc1)c1ccccc1	-3	-2	1	16
CSc1n[nH]c2nc3c(c(=O)n12)C1(CCCC1)Cc1ccccc1-3	-1	79*	1	6
O=c1[nH]cccc1-c1nc2ccccc2[nH]1	2	22	-1	41
CCN(CC)c1ccc(/C=N/NC(=S)NCc2ccc(OC)cc2)cc1	22	49*	3	53*
Cc1nn(-c2ccccc2)c(N)c1N=Nc1ccc2ccccc2c1	41	155*	5	78*
c1ccc(-c2csc(-c3cccnc3)n2)cc1	16	22	2	13
COc1ccc(Cc2nnc(NC(=O)Nc3ccccc3)s2)cc1OC	1	21	2	2
COCc1cc(=O)[nH]c(SCCS(=O)(=O)c2ccc(Cl)cc2Cl)n1	88	0	4	78*
CCOC(=O)C1CCN(Cc2ccc(O)c(OC)c2)CC1	2	-1	3	4
CCCc1cc(C(=O)Nc2ccn(Cc3ccc(C)cc3)n2)no1	-6	1	2	6
COc1cc(N/N=C/c2ccccc2O)ncn1	21	17	1	65*
SMILES	HSF1 inhib	AHR act	FXN GAA850 act	HSF1 activator
CCCn1nc(NC(=O)c2ccncc2)c2cc3ccccc3nc21	1	69*	-1	2
C=CC(COCc1ccccc1)N(Cc1ccc(OC)cc1)S(=O)(=O)c1ccccc1Br (configuration not stated)	6	2	1	21
COc1cccc2sc(Nc3nc(-c4ccccn4)cs3)nc12	100	39	-16	128*
CCSc1nnc(CNc2ccc(C)cc2)n1C	-2	75*	3	-7
COc1ccc(C2CC(=O)Oc3cc(O)cc(O)c32)cc1 (configuration not stated)	16	-1	0	21
O=C(NC(=S)Nc1cccc(Cl)c1Cl)C1CC1	4	52*	5	12
CN(C)CCNC(=O)/C(=C/c1ccc(-c2cccc(Cl)c2)o1)NC(=O)c1ccccc1	24	-1	2	66*
Cc1ccccc1N(CC(=O)Nc1ccc(F)cc1)S(C)(=O)=O	0	69*	1	5
COc1cccc(/C=N/Nc2nc(Nc3ccc([N+](=O)[O-])cc3)nc(N3CCCC3)n2)c1O	-20	47*	-3	-20
Cc1ccc(NC(=O)c2cc(NC(=O)/C=C\C(=O)O)ccc2N2CCCCC2)cc1	-3	36	1	-4
CCCCNC(=S)N1CCC(Cc2ccccc2)CC1	9	2	1	6
O=C(Cn1c(=O)c(=O)n(Cc2ccccc2)c2ccc(Cl)cc21)Nc1cc(F)ccc1F	21	2	.	23
COC(=O)C(c1ccccc1)C1(O)CC(C)N(C)CC1C (configuration not stated)	-76*	0	2	-82
COc1cccc(N(CC(=O)Nc2ccc3c(c2)OCO3)S(=O)(=O)c2ccccc2)c1	-5	76*	-4	11
COC(=O)C1=C(CN2CCc3ccccc32)NC(=O)NC1c1cc(C)ccc1C (configuration not stated)	12	16	-2	7
Cc1nc2ccccn2c1C(=O)/C=C/c1cccc([N+](=O)[O-])c1	13	60*	3	46
Cc1nn(Cc2ccccc2Cl)c(C)c1NC(=O)CCCn1nc([N+](=O)[O-])c(Cl)c1C	23	2	-1	61*
COc1ccc(NC(=O)c2cc(-c3ccccc3OC)on2)cc1	14	44	-4	5
Cc1cc(Br)cc(/C=N/NC(=O)c2ccc3c(c2)OCO3)c1O	8	62*	-2	20
CCOc1ccccc1NC(=O)CNC(=O)N1CC(=O)Nc2ccccc21	-1	22	-2	2
Cc1ccn(CC(=O)N2CCCC(N3CCN(c4ccc(F)cc4)CC3)C2)n1 (configuration not stated)	19	.	-2	67*
O=C(OCN1C(=O)c2ccccc2C1=O)c1ccccc1	37	-2	-1	75*
CCCCNC(=O)c1ccc2c(c1)C(=O)N(Cc1ccncc1)C2=O	-7	.	-1	2
N#Cc1c2c(c(Nc3ccc(O)cc3)n3c1nc1ccccc13)CCC2	30	5	-1	66*
O=[N+]([O-])c1cc(S(=O)(=O)N2CCOCC2)ccc1NS(=O)(=O)c1ccccc1	.	-1	2	.
SMILES	HSF1 inhib	AHR act	FXN GAA850 act	HSF1 activator
COc1ccc([C@H]2CC(=O)C=C(c3ccc(Cl)cc3C)C2)cc1	.	1	1	.
CCC(OC(=O)c1cc2sccc2n1C)C(=O)NCc1ccco1 (configuration not stated)	6	1	1	23
O=C1CN(C(=O)CN2CCOCC2)C(c2ccccc2)c2cc(Br)ccc2N1 (configuration not stated)	3	57*	0	7
CCCCNC(=O)c1cc2c(C)cc(C)cc2[nH]1	2	55*	0	13
CSc1nc(O)c(/C=C2\C=Nc3ccccc32)[nH]1	10	76*	5	28
COc1ccccc1CN(CC(=O)NCc1ccc(F)cc1)C(=O)c1csnn1	-2	0	-1	3
Cc1ccc(S(C)(=O)=O)cc1C(=O)NC(C)C1CC2CCC1C2 (configuration not stated)	3	-1	-1	4
Cc1cccc(NC(=O)c2cc(C)nc3ccccc23)c1	5	20	1	7
CCc1ccccc1NC(=O)c1sc2nc(C)cc(C)c2c1N	4	67*	1	7
CC1CCCC(C)N1NC(=O)c1cccc(S(=O)(=O)N2CCc3ccccc32)c1 (configuration not stated)	8	2	3	13

Screening results: PubChem BioAssay, several laboratories
